# According to ChEMBL document CHEMBL3988442, “University of Dundee, Small-Polar-MMV Screening Library” (2021):
# Out of some 48,000 compounds screened, about 13,000 (27%) showed an effect of 50% or more. Some of the results follow.
# System: Wolbachia pipientis
# Test: Anti-Wolbachia Cell-Based Screen
# Format: functional
# Design: scale not given: in the data most compounds retested in dose-response had high values
# Details: 5 µM
row,Compound,Percent Effect
1,CSCC(C)(O)CNc1cccc(F)c1C#N (stereo unspecified),-5.996%
2,COC(=O)c1ccc(Cn2nc(C)cc2C)c(OC)c1,-3.306%
3,FC(F)(F)COCCN1CCN(c2ccc3nncn3n2)CC1,-1.16%
4,O=C(C1CCOC1)N1CCc2ncnc(C3CC3)c2CC1 (stereo unspecified),2.623%
5,CSCCC(=O)N1CCc2c(ncnc2N2CCOCC2)C1,-13.57%
6,CC(=O)N1CCN([C@@H]2CC[C@@H](NC(=O)c3cc(C)cs3)[C@H]2O)CC1,116.4%
7,Nc1c(N2CCCC2)ncnc1N1CCOCC1,108.5%
8,CSCC(=O)N1CCc2[nH]nc(-c3ccc4c(c3)OCO4)c2C1,-14.59%
9,COCc1ccc(C(=O)N2CCN(CCS(C)(=O)=O)CC2)cc1,1.51%
10,OCCN(Cc1nc(-c2ccc3c(c2)OCO3)no1)Cc1cccs1,121.2%
11,CN(C)C(=O)c1cccc(NC(=O)Cc2cc(F)ccc2F)n1,-6.771%
12,CC(C)(C)c1ncc(CNCC2CN(C3CC3)CCO2)s1 (stereo unspecified),77.82%
13,O=C(Cc1ccco1)N1C[C@H]2CCC[C@@]2(COCC2CC2)C1,4.43%
14,Cc1csc(CNC(=O)CCCc2cccs2)n1,21.24%
15,C=C(C)COc1ccccc1CNCCc1c[nH]cn1,-1.538%
16,Cc1cccc2cc(CNCCCN3CCOCC3)c(=O)[nH]c12,-14.11%
17,COc1ccc(-c2noc(Cn3cc4c(n3)CCC4)n2)c(OC)c1OC,2%
18,CCOc1ccc(C(=O)NC2CCN(c3ncccn3)CC2)cc1C,5.908%
19,Cc1noc(C)c1-c1cncc(C2CCCN2Cc2ccncc2)n1 (stereo unspecified),-4.931%

row,Compound,Percent Effect
1,Cc1cn(CC(=O)NC2CCN(S(C)(=O)=O)CC2)c2ccccc12,-0.9919%
2,CCc1cc(C(=O)N[C@H]2CN(CCS(C)(=O)=O)C[C@@H]2C2CC2)[nH]n1,-10.24%
3,CSCC(CCO)Nc1cccc(C(F)(F)F)n1 (stereo unspecified),-4.466%
4,CCOCc1ncn2c1CN(S(=O)(=O)c1cccs1)CCC2,-7.324%
5,CS(=O)(=O)NCC1CCN(Cc2cc3ccccc3[nH]c2=O)C1 (stereo unspecified),5.413%
6,O=C(COCc1ccccc1Cl)N1CCCC(n2cccn2)C1 (stereo unspecified),1.04%
7,CC1CCN(c2ccnc3ccc(Br)cc23)CC1,-3.339%
8,COCCN(C)C(=O)c1ccc2onc(-c3coc(C)n3)c2c1,3.529%
9,O=C(CCc1ccccn1)NCC(O)c1ccc(Cl)cc1Cl (stereo unspecified),-3.695%
10,O=C(NC1CCCN(CCCc2ccccc2)C1)c1ccncc1 (stereo unspecified),84.08%
11,CCN1C[C@H]2CCN(C(=O)NC3CCCC3)CC[C@H]2S1(=O)=O,7.84%
12,Cc1nc(NCCSc2ccccn2)c2c(C)noc2n1,2.263%
13,O=C1NC2(CCc3ccccc31)CCN(C(=O)c1cccnc1)C2 (stereo unspecified),113.1%
14,COCc1noc(CCNC(=O)c2ccc(C3CCCO3)s2)n1 (stereo unspecified),-0.9385%
15,CCOc1ncccc1NC(=O)NC1CCN(c2ncccn2)CC1,128.6%
16,COc1ccc(-c2noc(CN3CCc4cncnc4C3)n2)cc1,-16.15%
17,Nc1ncc(C(=O)N2CCC3(CCCO3)CC2)c(-c2ccccc2)n1,-10.16%
18,CCc1nc(C2CCCN2Cc2nnc(CC)o2)no1 (stereo unspecified),-8.839%
19,COCCC(=O)NCCc1nc(N(C)C)ncc1-c1ccncc1,140.1%

row,Compound,Percent Effect
1,O=C(O)C(F)(F)F.O=C(O)C(F)(F)F.O=C(O)C(F)(F)F.c1ccc(Cn2cc3c(n2)C(CNCc2ccco2)OCC3)nc1 (stereo unspecified),-0.4855%
2,Cc1csc(NC(=O)CN2CCC(c3ccnn3CCO)CC2)n1,-8.035%
3,O=C(c1cc(Cl)c2c(c1)OCO2)N1CCN(c2nccs2)CC1,-12.71%
4,CN(Cc1nnc2n1CCC2)C(=O)c1ccc(=O)n(C)n1,-6.286%
5,COc1ccc(C)cc1C1(CNc2cn[nH]c(=O)c2Cl)CCOCC1,1.939%
6,Cc1cc(CN(C)C(=O)NCc2ccco2)no1,6.91%
7,O=C(NC1CC1)c1ccc(SCc2cscn2)cc1,-37.4%
8,CC(C)NS(=O)(=O)c1cc(C(=O)O)cc(-c2ccccc2CN(C)C)c1,9.283%
9,COCCNC(=O)[C@@H]1CCO[C@@H]2CCN(c3ccc(C)nn3)C[C@@H]21,-1.212%
10,Cc1nc(N2CCN3CCCCC3C2)nc2cc(S(C)(=O)=O)ccc12 (stereo unspecified),-5.317%
11,CC(=O)NCc1noc2c1CN(Cc1cnn(C)c1)CC2,0.2145%
12,CCCc1nc(CNC(=O)Cc2cc(C)no2)cs1,-3.893%
13,O=C(O)C(F)(F)F.O=C(c1ccco1)N1CCCC2(CCN(c3nncs3)C2)C1 (stereo unspecified),102.9%
14,CC(c1nc(C2CC2)no1)N1CCN(CCS(C)(=O)=O)CC1 (stereo unspecified),9.574%
15,Cc1cc(C)n2c(CCCNS(=O)(=O)c3cccs3)nnc2n1,99.96%
16,Cc1ccc(CNC(=O)c2nc3c(n2C)CCN(c2ncccn2)C3)o1,77.66%
17,Cc1ncnc(NCC(C)N(C)c2ccccc2)c1C (stereo unspecified),-9.709%
18,CC1CCN(S(=O)(=O)NCc2ccccc2Cn2cccn2)CC1,110.3%
